Results: PubChem BioAssay (Tox21)
Values without a mark were called inactive. Inconclusive results are not listed. Entries that show only a call come without a potency. Activity calls are given as the source filed them. Unless noted, calls come from the whole dose curve; as a rule, active = well fitted curve in the direction sought with a large enough effect in the repeat runs; inconclusive = weak or mixed curves; inactive = no such curve, though single readings can be large; an effect the other way counts as inactive or inconclusive.

Tests used:
[1] = qHTS assay to identify small molecule agonists of the hypoxia (HIF-1) signaling pathway - cell viability counter screen (AID 1224844; calls by dose curve; note: nearly all actives have a fitted effect of over 50% in size)
How it was run: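 Luminescent ATP content (CellTiter-Glo, 30 min, room temperature) served as the viability measure in HRE-bla ME-180 cells exposed to compounds for 17 hrs in low-serum medium (0.5% dialyzed FBS).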

[2] = qHTS assay to identify small molecule agonists of H2AX (AID 1224845; active = well fitted activation curve with a large enough effect in the signal ratio in the repeat runs, not every such curve was filed as active; the % refers to the signal ratio)
How it was run: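 Wild-type CHO-K1 cells, plated overnight, exposed 3hr at 37C to 15 concentrations (0.76% DMSO final). Lysed, then HTRF anti-pH2AX (S139) cryptate and anti-H2AX-d2 antibodies, 24 hr room temperature; 665/620 nm emission read.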

[3] = qHTS assay to identify small molecule agonists of the hypoxia (HIF-1) signaling pathway (AID 1224846; active = well fitted activation curve with a large enough effect in the signal ratio in the repeat runs, not every such curve was filed as active; the % refers to the signal ratio)
How it was run: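 Measured by blue/green FRET after loading CCF4-AM: beta-lactamase expressed from a hypoxia response element in ME-180 cells. Test agents were delivered in DMSO and left 17 hrs; cells had been plated 5 hrs earlier in low-serum (0.5% dialyzed FBS) medium.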

[4] = qHTS assay to identify small molecule agonists of H2AX - cell viability counter screen (AID 1224847; calls by dose curve; note: top concentration of the series differs between compounds; nearly all actives have a fitted effect of over 30% in size)
How it was run: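 CHO-K1 wt, 1000 cells/well, o/n 37C; cpds 15 conc, 3 h 37C, 0.76% DMSO; CellTiter-Glo, 30 min RT, luminescence.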

[5] = qHTS RealTime-Glo MT Cell Viability Assay in HepG2 cells - 24 hour (AID 1224867); note: nearly all actives have a fitted effect of over 50% in size
How it was run: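 Tox21 10K library screened in qHTS format on HepG2 cells carrying RealTime-Glo reagents. Compounds were added after a 5 h preincubation, and the luminescent signal from continuous culture was measured repeatedly during 40 h treatment.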

[6] = A CellTox Green Cytotoxicity Assay to monitor cytotoxicity in HEK293 cells - 0 hour (AID 1224869); note: nearly all actives have a fitted effect of over 50% in size
How it was run: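 Each value comes from one timepoint of a single continuous run in which HEK293 cells with CellTox Green were exposed to compound for up to 40 h at 37 C, dye fluorescence rising with cell death.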

[7] = qHTS RealTime-Glo MT Cell Viability Assay in HepG2 cells - 40 hour (AID 1224870); note: nearly all actives have a fitted effect of over 50% in size; note: potency is the fitted concentration of half-maximal effect
How it was run: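 HepG2 cells (600/well) mixed with RealTime-Glo MT reagent, settled 5 h at 37 C/5% CO2 before compound addition. Nonlytic NanoLuc luminescence from viable-cell prosubstrate reduction read repeatedly during 40 h treatment at 37 C.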

[8] = qHTS RealTime-Glo MT Cell Viability Assay in HEK293 cells - 32 hour (AID 1224868)
How it was run: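 Luminescence generated by NanoLuc from substrate produced by living HEK293 cells served as the viability signal. Each value reflects the reading at its stated time point during continuous 40 h compound exposure at 37 C.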

Structure (SMILES) | Potency [1] | Potency [2] | outcome [3] | Potency [4] | Potency [5] | Potency [6] | Potency [7] | Potency [8]
CC(C)c1ccc(OP(=O)(Oc2ccc(C(C)C)cc2)Oc2ccc(C(C)C)cc2)cc1 | inactive | inactive | inactive | inactive | inactive | inactive | inactive | 
CCCN(CCC)c1c([N+](=O)[O-])cc(C(C)C)cc1[N+](=O)[O-] | inactive | inactive | inactive | inactive | inactive | inactive | inactive | inactive
CCCC1CCCCN1 (stereo unspecified) | inactive | inactive | inactive | inactive | inactive | inactive | inactive | inactive
C[N+](C)(C)CC1CO1 (stereo unspecified) | inactive | inactive | inactive | inactive | inactive | inactive | inactive | inactive
O=C(Cc1ccccc1)c1ccccc1 | inactive | inactive | inactive | inactive | inactive | inactive | inactive | inactive
COc1cc(CC#N)cc(OC)c1OC | inactive | inactive | inactive | inactive | inactive | inactive | inactive | inactive
CCc1ccccc1N | inactive | inactive | inactive | inactive | inactive | inactive | inactive | 
C=CC(C)(CCC=C(C)C)OC(=O)c1ccccc1N (stereo unspecified) | inactive | inactive | inactive | inactive | inactive | inactive | inactive | inactive
Nc1cccc2ccccc12 | inactive | inactive | inactive | inactive | inactive | inactive | inactive | inactive
CCC(C)Cl (stereo unspecified) | inactive | inactive | inactive | inactive | inactive | inactive | inactive | inactive
CC(Oc1cccc(Cl)c1)C(=O)O (stereo unspecified) | inactive | inactive | inactive | inactive | inactive | inactive | inactive | inactive
O=C(NC(=O)c1cc(F)c(F)cc1Cl)Nc1cc(F)ccc1N1CCC(C(=O)O)CC1 | inactive | inactive | inactive | inactive | inactive | inactive | inactive | inactive
C[N+](C)(C)CCOC(=O)C(O)(c1ccccc1)c1ccccc1 | inactive | inactive | inactive | inactive | inactive | inactive | 23.9 µM (active) | inactive
CCCCC1C(=O)NC(=O)N(C2CCCCC2)C1=O (stereo unspecified) | inactive | inactive | inactive | inactive | inactive | inactive | inactive | inactive
CC(C)C1(C)N=C(c2ncccc2C(=O)O)NC1=O (stereo unspecified) | inactive | inactive | inactive | inactive | inactive | inactive | inactive | inactive
CCC(=O)O[C@@H]1C=C2CCC3C(CCC4(C)C3CC[C@@H]4OC(=O)CC)C2CC1 (stereo partly specified) | inactive | inactive | inactive | inactive | inactive | inactive | inactive | inactive
C[N+]1(CCF)[C@@H]2CC[C@H]1CC(OC(=O)C(O)(c1ccccc1)c1ccccc1)C2 (stereo partly specified) | inactive | inactive | inactive | inactive | inactive | inactive | inactive | inactive
CCCC[P+](CC)(CCCC)CCCC (tested in a mixture with another compound) | inactive | inactive | inactive | inactive | inactive | inactive | inactive | 
CCCBr | inactive | inactive | inactive | inactive | inactive | inactive | inactive | inactive
FC(F)OC(F)(F)C(F)Cl (stereo unspecified) | inactive | inactive | inactive | inactive | inactive | inactive | inactive | inactive
C=CC(=O)OCC | inactive | inactive | inactive | inactive | inactive | inactive | inactive | inactive
CC(C)OC(=O)Cc1ccccc1 | inactive | inactive | inactive | inactive | inactive | inactive | inactive | inactive
SCc1ccccc1 | inactive | inactive | inactive | inactive | inactive | inactive | inactive | inactive
Cc1cnc(C2=NC(C)(C(C)C)C(=O)N2)c(C(=O)O)c1 (stereo unspecified) | inactive | inactive | inactive | inactive | inactive | inactive | inactive | inactive
FC(Cl)(Cl)C(F)(Cl)Cl | inactive | inactive | inactive | inactive | inactive | inactive | inactive | inactive
CC(C)CCON=O | inactive | inactive | inactive | inactive | inactive | inactive | inactive | inactive
Cc1ccc2c(C)cccc2c1 | inactive | inactive | inactive | inactive | inactive | inactive | inactive | inactive
CC(Cl)C(=O)O (stereo unspecified) | inactive | inactive | inactive | inactive | inactive | inactive | inactive | inactive
